Experimental data published in PubChem BioAssay AID1662 (Broad Institute, 2009).
Hit rate of the full screen: of about 300,000 compounds, about 4,000 (1.3%) were called active. Shown is part of a subset that was picked to be rich in actives. Unmarked numbers belong to inactive results.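 The calls were made as follows: active = mean replicate score, as percent of positive control median, at least 50; inconclusive = mean below 50 but one replicate at or above 50; inactive = mean and every replicate below 50.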

test: kanamycin survival loss of SKKanGAS strain – BacTiter-Glo luminescence, streptokinase expression inhibitor project, primary screen (AID 1662);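 also: strain carries kanamycin resistance gene driven by streptokinase promoter and grows in 40 µg/ml kanamycin; loss of luminescence reflects streptokinase promoter inhibition or plain growth inhibition; 0% = median of DMSO wells and 100% = positive control at its reference dose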; settings: S. pyogenes SKKanGAS, kanamycin growth, 6 h, at 7.5 µM, hits give high values

Row | SMILES | inhibition
1 | CC(C)C1N=C2c3ccccc3N=C(SCC(=O)c3ccc(O)c(O)c3)N2C1=O (stereo unspecified) | 19%
2 | CC(C)C(=O)Nc1ccc2c3c(cccc13)CC2 | -4.74%
3 | C[C@H](NC(=O)c1nc[nH]c1C(=O)N[C@@H](C)C(=O)OC(C)(C)C)C(=O)OC(C)(C)C | 1.23%
4 | O=C(Nc1ccc(-c2csc(Nc3cccc(C(F)(F)F)c3)n2)cc1)c1cccc(C(F)(F)F)c1 | 98.6% (active)
5 | CN(Cc1ccccc1)C(=O)c1ccc(NC2=NC3CS(=O)(=O)CC3S2)cc1 (stereo unspecified) | -1.29%
6 | COc1ccc(S(=O)(=O)NCC(=O)NC2CC2)cc1OC | -2.16%
7 | Brc1ccccc1C1Nc2cccc3cccc(c23)N1 | 56.8% (active)
8 | CNC(=S)N/N=C/c1cn(Cc2ccc(C)cc2)c2ccccc12 | 53.8% (active)
9 | CN(C(=O)Nc1ccc(Cl)cc1)n1cnc2ccccc2c1=O | 3.63%
10 | Cc1nn(C)c(C)c1S(=O)(=O)N1CCC(CO)(Cc2ccc(Cl)cc2)CC1 | -2.57%
11 | Cc1ccc(S(=O)(=O)N2CCOCC2)cc1C(=O)Nc1ccccc1N1CCCC1 | -4.42%
12 | COc1cc(C=O)ccc1Oc1nnnn1-c1ccccc1 | 24.2%
13 | COc1cnc(-c2ccccn2)nc1Oc1ccc(C(C)(C)C)cc1 | 78.3% (active)
14 | Cn1cccc1C(C#N)c1ccccc1C#N (stereo unspecified) | 0.367%
15 | COc1cc(OC)c(/C=N/NC(=O)c2ccc([N+](=O)[O-])cc2)cc1Br | -10.8%
16 | COCCN(C(=O)COC(=O)Cc1cccc(OC)c1)c1c(N)n(Cc2ccccc2)c(=O)[nH]c1=O | -1.12%
17 | O=C1c2ccccc2-c2ncnc3c(N4CCOCC4)cc(N4CCOCC4)c1c23 | 13.7%
18 | COc1cc2c(cc1NC(=O)COC(=O)/C=C/c1ccccc1)oc1ccccc12 | -12.9%
19 | O=C(Nc1ncc([N+](=O)[O-])s1)C1COc2ccccc2O1 (stereo unspecified) | -8.31%
20 | Cc1ccccc1NCC(=O)N/N=C\c1ccc([N+](=O)[O-])s1 | 7.47%
21 | O=C(/C=C/c1cnc2ccccc2n1)NC1CCCCCC1 | 2.73%

Row | SMILES | inhibition
22 | CCc1nnc(NC(=O)c2cccc(S(=O)(=O)N(C)c3ccc(OC)cc3)c2)s1 | 4.1%
23 | Oc1ccc(CN2CCN(c3ncccn3)CC2)cc1 | -0.583%
24 | O=C(c1cc2ccccc2o1)N1CCN(c2cccc(C(F)(F)F)c2)CC1 | 0.601%
25 | Cc1ccc(C2Nc3cccc4cccc(c34)N2)cc1 | 9.05%
26 | O=C(Nc1cn(-c2ccccc2)nc1-c1ccccc1)c1ccccc1 | -2.24%
27 | Cc1nc(NNC(=O)c2ccccc2)cc(-c2ccccc2)n1 | -2.12%
28 | CC1CC(=O)N(CC(=O)Nc2cccc(Cl)c2)c2ccccc2S1(=O)=O (stereo unspecified) | -1.88%
29 | CC1(C)c2[nH]c3ccccc3c2C[C@H]2C(=O)N(N)CC(=O)N21 | 1.39%
30 | OC(CNCC1CCCO1)Cn1c2ccc(Br)cc2c2cc(Br)ccc21 (stereo unspecified) | 52.3% (active)
31 | O=C(c1cccs1)N(Cc1cc2ccccc2[nH]c1=O)CC1CCCO1 (stereo unspecified) | -2.88%
32 | O=C(Cc1csc(Nc2nc(=S)[nH]c3ccccc23)n1)NCCCN1CCN(c2cccc(Cl)c2)CC1 | 67.8% (active)
33 | CN(C)CCCN1C(=O)CSC1c1ccc([N+](=O)[O-])cc1 (stereo unspecified) | 2.76%
34 | Cc1noc(C)c1C(=O)N(CC(=O)NC1CCCC1)Cc1ccccc1F | 2.6%
35 | O=C1NN(c2ccccc2)C(=O)/C1=C/c1ccc(-c2cccc(C(=O)O)c2)o1 | -2.46%
36 | O=C(CN1C(=O)NC2(CCCC2)C1=O)NCC1CCCO1 (stereo unspecified) | -1.73%
37 | COc1ccc(C(=O)NC2=NCCS2)c(OC)c1 | -2.91%
38 | C[C@H]1[C@H]2c3nc4ccccc4n3C[C@H]1ON2C1CCCCC1 | -3.38%
39 | CC(C)CCNC(=O)CCNS(=O)(=O)c1ccc(Cl)cc1 | -4.22%
40 | CC(C)=CCCC1(C)C=Cc2c(ccc3c2[nH]c2cc(O)c(C)cc23)O1 (stereo unspecified) | 112% (active)
41 | CN(c1cccc(NC(=O)Nc2ccc(Cl)cc2)c1)S(C)(=O)=O | -13.9%
42 | O=C(NCc1nnc(SCC(=O)N2CCCc3ccccc32)o1)c1ccccc1F | 3.7%

Row | SMILES | inhibition
43 | O=C(Nc1ccc(Cl)c(Cl)c1)N1CC=C(c2ccccc2)CC1 | 58.4% (active)
44 | Cc1cc(Cl)c2oc(C(=O)N(C)C(C)c3ccccn3)c(C)c2c1 (stereo unspecified) | 8.03%
45 | Oc1ccc2ccccc2c1N=Nc1nccs1 | 106% (active)
46 | CCCCCCc1cc2cc(-c3nnc(-c4ccccc4)o3)c(=O)oc2cc1O | 62% (active)
47 | Cc1ccc(C(=O)O)cc1NC(=O)c1ccc(Cn2nc(C)c(Cl)c2C)o1 | 5.19%
48 | O=C(Nc1nnc(C2COc3ccccc3O2)o1)c1ccc(F)cc1 (stereo unspecified) | 103% (active)
49 | Cc1cc(Cl)c2oc(C(=O)NC(C)c3ccncn3)c(C)c2c1 (stereo unspecified) | -5.52%
50 | COC(=O)c1cc(OC)ccc1-c1ccc(OC)cc1 | 11%
51 | O=C(NCCC1CCCCN1S(=O)(=O)c1ccc(Cl)cc1)C(=O)NCc1ccco1 (stereo unspecified) | -16.2%
52 | COc1cc2c(cc1OC)C(c1cccc([N+](=O)[O-])c1)=NCC2 | -3.25%
53 | O=C(/C=C/c1ccc(Cl)cc1)NCCCn1ccnc1 | -2.11%
54 | COc1ccc(C2CC(c3ccc(C)cc3)Nc3ncnn32)cc1 (stereo unspecified) | -7.13%
55 | CC(=O)Nc1nc2ccccc2n1Cc1ccc(C)cc1 | 24.3%
56 | CN1CCN(C(=O)CCc2nc(-c3ccc(Cl)cc3)no2)CC1 | -5.8%
57 | CCn1ccnc1CNC(=O)CC1C(=O)NCCN1CCCc1ccccc1 (stereo unspecified) | -0.266%
58 | C/C(CC(C)C)=N\Oc1nc(C)cc(C)n1 | -4.06%
59 | CSCCC(NC(=O)COc1ccccc1)C(=O)OCC(=O)c1cc2ccccc2o1 (stereo unspecified) | -0.0582%
60 | COc1ccccc1NC(=S)N1CCN(c2ccc(F)cc2)CC1 | -4.99%
61 | O=C(O)c1cccc(N=NN2CCCCCC2)c1 | 5.53%
